# Bioassay records (PubChem)
# Sampled rows, rich in hits. Any-hit rate of the full collection: about 2.7%.
# PME-1 Maybr inh = inhibitors of human PME-1 in Maybridge library; Protein phosphatase methylesterase 1 (Homo sapiens), Q9Y570; recombinant PME-1, FP-Rh probe fluorescence polarization; inhibition, % at 9 µM; hit rate 0.5% among 16,000; in the data active means inhibition above about 30%
# rat GALR2 agon = agonists of rat galanin receptor 2 (GALR2); Galanin receptor type 2 (Rattus norvegicus), O08726; cell-based GALR2 agonist screen; activation, % at 10 µM; hit rate 0.5% among 16,000; in the data active means activation above about 15%
# S1P1 agonist = activates the human S1P1 receptor | Sphingosine 1-phosphate receptor 1 (Homo sapiens), P21453 | S1P1 agonist cell-based reporter assay | activation, % at 4.5 µM | hit rate 1.5% among 16,000 | AID 1044, 2008; in the data active means activation above about 80%
# * hit, by the source's call.
SMILES,PME-1 Maybr inh,rat GALR2 agon,S1P1 agonist
CN(C)c1ccc([N+](=O)[O-])c2nonc12,61.8*,-4.2,14.5
O=[N+]([O-])c1ccc(CS(=O)(=O)C(Cl)(Cl)Cl)o1,-4.8,-10.5,95.5*
C/C(=C\c1ccc2c(c1)OCO2)[N+](=O)[O-],0.8,1.2,-13.7
O=[N+]([O-])c1ccc(N2CCCCC2)c2nonc12,27.7,-4.5,4.4
COCCOC(=O)C1=C(C)OC(N)=C(C#N)C12C(=O)Nc1ccccc12 (configuration not stated),4.0,-2.0,-5.6
COc1ccccc1N1CCN(Cc2ccc(C)cc2)CC1,-2.4,-1.1,-7.2
